HepG2 viability: HepG2 cytotoxicity, counter-screen for TGF-b inhibitors; HepG2 CAGA-GFP viability, ATP luminescence, 18 h; Potency, µM (titrated, usually from 46.1 µM), actives largely listed as cytotoxic; 0.76% of 410,000 active; AID 588856
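CellTiter-Glo luminescence gave cytotoxicity after 18 hours at 37 degrees C. The cells were HepG2 CAGA-GFP in 1% FBS DMEM, stimulated with 500 pg/mL TGF-beta after compound addition. %Activity was normalised to no-cell wells (complete cell-killing) and DMSO (no toxicity), and curves were fitted and classified.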
TGFb SMAD3 inh: TGF-b pathway inhibition | Potency, µM (titrated, usually from 46.1 µM), actives largely listed as inhibitors | HepG2 CAGA-GFP TGF-b/SMAD3 reporter, GFP fluorescence, 18 h; TGF-beta stimulated, 500 pg/mL final | 1.2% of 410,000 active; further: nearly all actives have a fitted effect of over 65% in size
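TGF-beta reporter screen: HEPG2 CAGA-GFP, 1% FBS, 500 pg/mL TGF-beta final, 18 h; per-cell GFP summed per well; curves fitted and categorized by class.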
S-ASM inh: inhibitors of human secretory acid sphingomyelinase; Potency, µM (titrated, usually from 57.5 µM), actives largely listed as inhibitors; placental ASM, HMU-PC fluorogenic substrate, 60 min; P17405; 0.006% of 340,000 active
Target sequence (P17405 47-631 limits assumed): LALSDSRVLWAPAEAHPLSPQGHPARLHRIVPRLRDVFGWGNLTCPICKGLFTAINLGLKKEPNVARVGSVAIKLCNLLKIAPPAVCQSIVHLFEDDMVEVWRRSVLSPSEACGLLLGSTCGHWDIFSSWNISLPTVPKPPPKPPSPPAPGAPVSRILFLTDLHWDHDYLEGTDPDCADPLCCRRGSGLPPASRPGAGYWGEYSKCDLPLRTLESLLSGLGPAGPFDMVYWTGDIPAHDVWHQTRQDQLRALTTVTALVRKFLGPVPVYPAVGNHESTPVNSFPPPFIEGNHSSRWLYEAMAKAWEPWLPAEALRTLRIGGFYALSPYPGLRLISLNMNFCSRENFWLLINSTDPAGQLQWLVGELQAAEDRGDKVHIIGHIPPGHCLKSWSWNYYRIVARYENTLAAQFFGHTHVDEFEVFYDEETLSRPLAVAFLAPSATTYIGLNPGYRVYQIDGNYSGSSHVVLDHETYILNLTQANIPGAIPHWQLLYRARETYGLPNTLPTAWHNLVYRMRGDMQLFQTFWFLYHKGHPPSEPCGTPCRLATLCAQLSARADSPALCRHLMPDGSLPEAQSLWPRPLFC
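Steps: dispense placental human ASM, pin compound, wait 10 min at room temperature, add HMU-PC0 substrate at 9 uM final, incubate 60 min at 37 °C, add stop solution raising pH to 10, read fluorescence.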
DT40 TDP1 no CPT: qHTS for Inhibitors of human tyrosyl-DNA phosphodiesterase 1 (TDP1): qHTS in cells in absence of CPT. DT40 Tdp1-/- hTDP1 cells, no CPT, ATP luminescence, 48 h. Potency, µM (doses to about 46.2 µM), actives largely listed as inhibitors. 15% of 420,000 active. AID 686978, 2013; further: nearly all actives have a fitted effect of over 55% in size
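Cells were dispensed at 400 per well, compounds added by pin tool, plates incubated ≥48 hr at 37 °C, then CellTiter-Glo added for 30 min at room temperature before luminescence reading. Line: DT40 Tdp1-/- complemented with hTDP1; camptothecin omitted.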
DT40 TDP1 CPT: DT40-hTDP1 cell growth loss with CPT; chicken DT40 Tdp1-/-;hTDP1 cells + 20 nM CPT, ATP luminescence, 48 h; 12% of 420,000 active; AID 686979; Potency, µM (doses to about 46.2 µM), most hits filed as inhibitors; further: nearly all actives have a fitted effect of over 55% in size
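Chicken DT40 Tdp1-/- cells complemented with human TDP1, 400 cells/well, exposed to compounds plus 20 nM camptothecin for at least 48 h at 37 C; viability read as ATP content by CellTiter-Glo luminescence.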
IL1B secr inh: inflammasome signaling inhibition, IL-1 beta readout; THP-1 LPS/ATP IL-1B secretion, AlphaLISA, 16 h; active compounds read low; activity change, % at 57.5 µM; 4.7% of 360,000 active; AID 743279; in the data active means activity change below about -50%; inconclusive means mostly about -30% to -49%
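THP-1 cells pretreated 1 hr with compounds (up to 57.5 uM final), then stimulated with LPS (250 ng/mL final) plus ATP (1.25 mM final); secreted IL-1B measured by AlphaLISA after 16 hr, decreased signal indicating inhibition.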
Hits are given with their value; - = inactive; ? = inconclusive; . = no result shown; [ ] = remark or other dose. Shown are actives, neighbours in structure and some others; about 19% of the full set was active somewhere. Unless noted, the call rests on the fitted dose curve; in most records, active means well fitted curve in the direction sought with a large enough effect; inconclusive means small, poorly fitted or top-dose-only effect, or another doubt; inactive means no such curve, though single readings can be large; an effect the other way counts as inactive or inconclusive.

SMILES	HepG2 viability	TGFb SMAD3 inh	S-ASM inh	DT40 TDP1 no CPT	DT40 TDP1 CPT	IL1B secr inh
COc1cc(NC(=O)CCc2nnc3ccc(NCc4ccco4)nn23)cc(OC)c1	-	-	-	-	-	-
O=C(C[C@@H]1C/C=C\C[C@H](Cc2ccc(F)cc2)C(=O)OC[C@@H]2CCCN2C1=O)N[C@H](CO)Cc1ccccc1	-	?	-	16.4µM	18.4µM	-
Cc1nn(-c2ccccc2)nc1C(=O)Nc1cccc(C(=O)NC2CC2)c1	-	-	.	14.6µM	?	-
COc1ccc2c(=O)c3c(=O)n(Cc4ccco4)c(C(C)C)nc3oc2c1	-	-	-	-	-	-
Cc1ccc(NC(=O)CCN2CC(C)OC(C)C2)cc1C (stereo unspecified)	-	-	-	-	-	-
CCOc1ccc(NS(=O)(=O)c2ccc(NC(=S)NC(C)=O)cc2)cc1	-	-	-	23.1µM	23.1µM	-
CC1Cc2cc(S(=O)(=O)N3CCCCC3)ccc2N1C(=O)C1CCC1 (stereo unspecified)	-	-	-	?	21µM	-
CC1CCN(CC(=O)Nc2ccc(S(=O)(=O)NC3CC3)cc2)CC1	-	-	-	-	-	-
COc1ccc(NC(=O)C[C@@H]2C(=O)N(c3ccc(OC)cc3)CC2(C)C)cc1	-	-	.	?	-	-
COc1ccc(CNC(=O)C2CCN(c3nnc(C)c4c(C)n(-c5ccc(C)cc5)nc34)CC2)cc1	-	?	.	16.4µM	?	.
CCC1=Nc2cc(C(=O)NC3CCCC3)ccc2Sc2ccc(Cl)cc21	-	?	.	0.92µM	0.92µM	.
COc1ccc(NC(=O)c2cc(=O)c3cc(C)cc(C)c3o2)cc1	-	-	.	?	?	.
CC1(C(=O)NS(=O)(=O)C2CC2)CCCN(C(=O)c2ccc(F)cc2Cl)C1 (stereo unspecified)	-	-	.	1.5µM	?	-
Cn1c(=O)c(N)c2c3c(c(Br)ccc31)C(=O)c1ccccc1-2	-	-	?	?	?	-
CN1c2ccsc2/C(=N/NC(=O)c2c(F)cccc2F)CS1(=O)=O	-	-	-	-	-	-
O=C(CN1C(=O)/C(=C/c2ccc(F)cc2)SC1=S)N1CCN(CCc2ccccn2)CC1	-	-	-	2.3µM	6.5µM	-
Cc1sc2ncnc(Sc3ccccc3C(=O)Nc3ccc(Br)cc3)c2c1C	-	-	-	16µM	23µM	-
Cc1cc(OC(C)C(=O)Nc2ccncc2)ccc1Cl (stereo unspecified)	-	?	-	23µM	13µM	-
CN(C)c1ncnc2c1NC1=C(S2)C(=NCCCC(=O)O)CC(C)(C)C1	-	?	-	?	21µM	-
CCCCNC(=O)c1cccc(-n2c(C)nc3cccnc32)c1	-	-	.	-	-	.
CN(c1ccccc1)S(=O)(=O)c1cccc(C(=O)NCC(=O)Nc2ccc(F)c(F)c2F)c1	-	?	-	16µM	?	-
COc1cccc(C(=O)N2C(C(C)C)COc3cc(Br)ccc3S2(=O)=O)c1 (stereo unspecified)	-	?	.	23.1µM	25.9µM	-
CC(C)OCCCNC(=O)c1ccc(-n2c(-c3ccccc3)cc3c2CCCC3)cc1	-	-	.	16.4µM	?	.
Cc1csc(NC(=O)C(C)Oc2ccc(Cl)cc2C)n1 (stereo unspecified)	-	?	-	?	?	-
CCOC(=O)c1ccc(NC(=O)C2(c3ccccc3)CCCC2)cc1	-	-	-	?	?	-
SMILES	HepG2 viability	TGFb SMAD3 inh	S-ASM inh	DT40 TDP1 no CPT	DT40 TDP1 CPT	IL1B secr inh
COc1ccc(Cn2c(=O)[nH]c3cc(C(=O)N4CCN(c5ccccc5OC)CC4)ccc3c2=O)cc1	-	-	-	23µM	?	-
COc1ccccc1C(=O)NCCn1cc(SCC(=O)Nc2ccccc2F)c2ccccc21	-	-	.	?	?	.
Cc1cccc(C2N3CC4(C(C)C)CN2CC(C(C)C)(C3)C4=O)c1 (stereo unspecified)	-	-	.	.	.	.
O=C1CC(=O)Nc2ccccc2N1	-	-	.	-	-	-
CCOC(=O)N1CCN(C(=O)Cc2ccccc2[N+](=O)[O-])CC1	-	-	-	-	-	-
O=S(=O)(c1ccc(Cl)cc1)N1CCC2(CC1)OCCN2S(=O)(=O)c1cccs1	-	-	-	18.4µM	?	-
COc1ccc(Br)cc1CNc1ccc2[nH]c(=O)[nH]c2c1	-	-	-	-	-	-61
CCC1CN(Cc2cccn2-c2ccccn2)Cc2cc(OC)ccc2O1 (stereo unspecified)	.	.	.	?	-[9.04 µM]	.
CCc1ccc2nc3nc(C)cc(C)c3c(N)c2c1	-	13µM	-	11µM	?	-104
COc1ccccc1C(=O)Nc1ccnn1C1CCN(Cc2ccn[nH]2)CC1	-	-	-	-	-	-
COc1ccc(CC2(CO)CCN(Cc3ccc(OC(F)(F)F)cc3)CC2)cc1	20µM	14µM	-	18µM	?	.
O=C(N/N=C/c1c[nH]c2ccccc12)C1CC1(c1ccccc1)c1ccccc1 (stereo unspecified)	-	?	-	?	?	?
O=C1c2ccccc2C(=O)N1c1ncccn1	-	-	-	-	-	-
CCn1cc(S(=O)(=O)c2cccc(Cl)c2)c(=O)c2cc(F)c(N3CCN(C)CC3)cc21	-	-	.	?	?	.
O=[N+]([O-])c1nn(-c2cccc(Cl)c2)n(O)c1=NCc1cccnc1	-	-	-	13µM	8.2µM	-
Cc1ccsc1CN(C(=O)COc1ccccc1Cl)C1CCS(=O)(=O)C1 (stereo unspecified)	-	.	.	?	?	.
COc1ccc(CN2CCC3(CCC(CNC(=O)c4ccnn4C)O3)CC2)c(C)c1C (stereo unspecified)	.	.	.	?	-	.
CCC(CC)C(=O)Nc1cccc(C(=O)Nc2nccs2)c1	-	-	-	23.1µM	?	-
O=C1CN(S(=O)(=O)c2cccc(Cl)c2Cl)CCN1	-	-	-	-	-	-
CC1CCN(c2cc(N)c(Cl)cc2[N+](=O)[O-])CC1	-	-	-	-	-	-78
CC(=O)Nc1nc2ccccc2n1Cc1ccccc1C	-	?	-	13µM	9.2µM	?
CCc1ccc(CNc2ncnc3c2nc2n3CCCC2)cc1	-	?	.	?	?	.
OCCC1CN(Cc2nc(-c3ccccc3)cs2)CCN1CCc1ccccc1 (stereo unspecified)	-	?	-	20.6µM	?	-
